# Test results reported in PubChem BioAssay (NCI).
# “And” between values parts separate entries of the source, which are not always exact repeats. Identical values can stand only once. Compounds without any hit were thinned out: in the full panel of roughly 83,000, 20% have a hit.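 Method: cells in 96-well plates; compound added at one concentration; 48 h incubation; percent growth measured; values under 10 scored active.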 The source made the active and inactive calls.
# Tested on: MDA-MB-468 breast
# Experiment: NCI-60 one-dose screen, 48 h (100 = growth as untreated, 0 = no growth, -100 = all killed)
# Details: 10 µM unless noted
row,SMILES,growth
1,O=C(c1ccc(Cl)cc1)C1[C@H](c2ccc(Cl)cc2)[C@@H](c2ccccc2)NC12C(=O)Nc1ccc(Br)cc12 (some centres undefined),45.8% (inactive)
2,Oc1c(-c2cc(C(F)(F)F)[nH]n2)cc(Cl)c(OCc2ccc(Cl)cc2)c1-c1ccc(Cl)c(C(F)(F)F)c1,-21.4% (active)
3,O=C(c1ccc(Cl)cc1)C(NCCO)c1ccc(Cl)cc1 (centres undefined),84.1% (inactive) and 114% (inactive)
4,CC(=O)c1ccc(C)cc1,98.4% (inactive)
5,FC(F)(F)c1ccc(-c2nc(-c3nc4cc(Cl)c(Cl)cc4[nH]3)c3ccccn23)cc1,41.9% (inactive)
6,C=C(C)[C@@H]1CC[C@]2(C(=O)NC3CCCCC3)CC[C@]3(C)[C@H](CC[C@@H]4[C@@]5(C)CCC(=O)C(C)(C)[C@@H]5CC[C@]43C)[C@@H]12,83.5% (inactive)
7,Cn1ncc(Cl)c1-c1cc(C(=O)N[C@H](CN)Cc2cccc(F)c2)sc1Cl,-62.5% (active)
8,CN(C)C(=O)c1cc2cnc(Nc3ccc(-c4csc5c(=O)cc(N6CCNCC6)oc45)cc3)nc2n1C1CCCC1,19.6% (inactive)
9,CC1(n2nnnc2N2CCCN(c3ncccc3N)CC2)CCC1,93% (inactive)
10,COc1ccc(CC(C)=C(c2ccc(OCCN3CCCC3)cc2)c2ccc(OCCN3CCCC3)cc2)cc1,-85.2% (active)
11,C=CC(=O)Nc1ccc(Nc2nccc(-c3ccc(N4CCCC4)c(C#N)c3)n2)cc1,-9.73% (active)
12,C[n+]1c(/C=C/c2c[nH]c3ccccc23)ccc2ccccc21,23% (inactive)
13,O=C(NCCN1CCC(O)CC1)c1cc2c(o1)C(=O)c1ccccc1C2=O,-85.8% (active)
14,O=S(=O)(Nc1ncccn1)c1ccc(NC2Nc3nc4ccccc4nc3S2)cc1 (centres undefined),95.5% (inactive)
15,O=c1c(CNc2ccc(S(=O)(=O)Nc3nccs3)cc2)coc2ccccc12,92.9% (inactive)
16,COc1ccc(/C=C\c2cc(OC)c(OC)c(OC)c2)cc1OC(=O)c1cccc(Cn2cc(CCOC(=O)c3cccc(Cn4nnc5c4C(=O)c4ccccc4C5=O)c3)nn2)c1,5.62% (active)
17,Clc1ccc2c(NCCNc3nc(N4CCOCC4)nc4ccccc34)ccnc2c1,25.1% (inactive)
18,CCOC(=O)c1cn2ncnc(Oc3ccc(NC(=O)NCCN(CC)CC)c(Cl)c3)c2c1C,52.8% (inactive)
19,COc1ccc(C(=O)N/N=C/c2ccc(O)cc2O)cc1Nc1ccnc(C(F)(F)F)c1,29.2% (inactive)
20,COc1cc2c(cc1-c1c(C)noc1C)ncc1nc(C3CCOCC3)n(C3CCC(OC(F)F)CC3)c12 (centres undefined),40.9% (inactive)
21,COC(=O)c1c2c(c(C)[n+]([O-])c1C)C(=O)C(NCc1ccc(Cl)cc1)=CC2=O,39.8% (inactive)
22,CC(C)C1=NOC(=O)C1=Cc1cn(-c2ccccc2)nc1-c1ccccc1,97.2% (inactive)
23,NCCNc1nc(-c2ccccc2)nc2nc(-c3ccccc3)oc12,18.9% (inactive)
24,C/C(=N\Nc1nc(C)cs1)c1cc2ccccc2o1,82.6% (inactive)
